According to the supplement of paper PMC6555819:

Assays:
Assay in all cases: PBM binding z-score (relative to random genomic background probes); higher = stronger binding; sequences stand for … in GC…GCGATTGACAGCGTAGAATGAAGG
[1] = system: FXR:RXRa (NR concentration 270 nM, RXRa partner concentration 90 nM)
Method in brief: (§1)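 Ligand-free nuclear receptor dimers were applied to custom Agilent 4×180K protein-binding microarrays whose double-stranded probes carried direct-repeat seeds, single-nucleotide variants, half-site ablations and random human genomic background sequences in 34-nt variable regions. Incubation lasted 1 h. Binding z-scores were computed against the random background probes from regression-normalized fluorescence.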

[2] = system: LXRa:RXRa (NR concentration 270 nM, RXRa partner concentration 90 nM)
Method in brief: as §1

[3] = system: LXRa homodimer (NR concentration 270 nM)
Method in brief: as §1

[4] = system: LXRb:RXRa (NR concentration 270 nM, RXRa partner concentration 90 nM)
Method in brief: as §1

[5] = system: LXRb homodimer (NR concentration 270 nM)
Method in brief: as §1

[6] = system: PPARa:RXRa (NR concentration 270 nM, RXRa partner concentration 90 nM)
Method in brief: as §1

[7] = system: PPARg:RXRa (NR concentration 180 nM, RXRa partner concentration 90 nM)
Method in brief: as §1

[8] = system: PPARg:RXRa 270nM:90nM, anti-RXR (NR concentration 270 nM, RXRa partner concentration 90 nM)
Method in brief: as §1

[9] = system: PPARg:RXRa 30nM:10nM, anti-RXR (NR concentration 30 nM, RXRa partner concentration 10 nM)
Method in brief: as §1

[10] = system: PPARg:RXRa 90nM:30nM, anti-RXR (NR concentration 90 nM, RXRa partner concentration 30 nM)
Method in brief: as §1

[11] = system: PPARg:RXRa DBDmut IVT, anti-RXR (DBD mutation: RXRa K156A/R161A, NR concentration 270 nM, RXRa partner concentration 90 nM)
Method in brief: as §1

[12] = system: PPARg:RXRa IVT, anti-PPARg (NR concentration 270 nM, RXRa partner concentration 90 nM)
Method in brief: as §1

[13] = system: PPARg DBDmut:RXRa IVT, anti-PPARg (DBD mutation: PPARg1 K132A/R137A, NR concentration 270 nM, RXRa partner concentration 90 nM)
Method in brief: as §1

[14] = system: PPARg DBDmut IVT, anti-PPARg (DBD mutation: PPARg1 K132A/R137A, NR concentration 270 nM)
Method in brief: as §1

[15] = system: PPARg homodimer (NR concentration 180 nM)
Method in brief: as §1

[16] = system: PXR:RXRa (NR concentration 270 nM, RXRa partner concentration 90 nM)
Method in brief: as §1

[17] = system: PXR homodimer (NR concentration 270 nM)
Method in brief: as §1

[18] = system: RARa:RXR (NR concentration 270 nM, RXRa partner concentration 90 nM)
Method in brief: as §1

[19] = system: RARa homodimer (NR concentration 270 nM)
Method in brief: as §1

[20] = system: RARb:RXRa (NR concentration 270 nM, RXRa partner concentration 90 nM)
Method in brief: as §1

Sequence	PBM binding z-score [1]	PBM binding z-score [2]	PBM binding z-score [3]	PBM binding z-score [4]	PBM binding z-score [5]	PBM binding z-score [6]	PBM binding z-score [7]	PBM binding z-score [8]	PBM binding z-score [9]	PBM binding z-score [10]	PBM binding z-score [11]	PBM binding z-score [12]	PBM binding z-score [13]	PBM binding z-score [14]	PBM binding z-score [15]	PBM binding z-score [16]	PBM binding z-score [17]	PBM binding z-score [18]	PBM binding z-score [19]	PBM binding z-score [20]
ACAGACAGGTGAGTGAAAGTAACTCAGCTGGACG	0.0251	0.239	-0.514	-0.461	-0.641	-0.0542	0.742	-0.29	-0.67	-0.542	0.546	0.438	-0.222	0.175	-1.05	-0.413	-0.648	0.2	-0.554	0.304
GCACGGAGGACAAGGTCAGAGCTTTGTCCGTAGA	1.87	1.26	-0.362	1.23	-0.916	2.15	0.53	1.2	-0.394	0.459	-0.0936	0.429	-1.21	-1.21	0.85	1.72	-0.197	2.03	-0.486	3.27
GTACCAAGGCGAATAGGTCGTTGATGAGTAGGCG	-0.145	-0.392	-0.286	-0.382	-0.895	0.351	0.461	-0.0926	-0.512	-0.516	-0.264	-0.208	-0.611	-1.17	-0.305	-0.106	-0.0295	0.507	-0.623	0.291
TGTCAAAGTTCAAAGGGAACGTAAGTATCCACAC	7.11	6.18	3.96	4.16	1.68	5.06	8.1	7.17	5.31	7.11	-0.458	3.95	2.37	1.56	4.11	4.92	4.8	4.2	1.6	4.93
TCTAGTTGGTAACGGAGGTCACACACGACGGGTA	2.77	3.39	3.31	3.27	0.826	3.7	2.37	3.33	3.38	3.55	1.63	2.76	0.969	0.885	2.11	3.99	1.46	4.04	1.83	3.27
GCATATAGGTAATACGAGGTGAAAGTCCGATTGT	2.16	2.66	0.407	0.883	-0.463	1.76	1.44	1.38	0.459	0.853	4.42	3.44	0.607	1.33	0.669	0.96	0.299	1.27	0.304	0.336
CCGACTGGGGCATAAGGTTTCCATAAGCCAGCCC	0.03	-0.0633	-0.565	-0.536	-1.41	0.26	1.11	1.75	-0.0792	1.44	3.04	2.38	-1.41	-1.66	-0.419	-0.536	-0.762	-0.479	0.00521	0.514
CTACCAAGGTGAAAAAGGTCGTTGATTACTATTC	1.22	1.45	0.405	1.86	-0.412	2.61	0.694	1.3	0.297	0.721	1.42	1.39	0.0289	-0.0502	0.878	2.31	1.09	2.56	0.555	2.02
TAGCCTATGTCATGGGCCAGTATACCACGCGAAC	-0.15	-0.356	-0.253	-0.589	-0.827	-0.267	0.56	-0.0658	-0.369	-0.213	-0.759	0.165	-0.733	0.201	-0.377	-0.487	-0.151	0.249	-0.171	0.192
ATATTTAGGTTACATCCGGGTCATTCAGGCTATG	2.65	4.19	2.61	3.21	1.94	4.28	4.37	4.16	2.28	3.35	6.5	6.04	2.49	3.35	3.88	3.75	3.78	4.29	3.08	2.54
GGAACGAGGGCAGTCGAGTTGATAGCATGGCGAT	0.203	-0.214	-0.72	-0.752	-1.02	0.405	0.453	-0.213	-0.485	-0.457	2.24	1.29	-0.319	-0.59	-0.872	1.83	-0.252	-0.0532	-0.989	1.77
CCAACTGGGCCACGAAAGGTCATTGATTCAGTGA	3.69	5.09	4.15	4.41	0.134	4.75	4.7	4.74	1.7	3.62	5.74	5.79	-0.114	-0.318	3.56	5.23	1.31	5.31	1.12	4.02
ATAATGAGGTTATACGTAGATCAGGGAAGAAAGT	2.27	2.55	0.45	1.89	0.893	3.42	2.56	2.38	0.895	1.89	4.24	2.58	2.03	2.05	0.998	1.7	0.97	2.12	1.63	1.75
ACAGACAGGTGAGTAAAGGTAACTCAGCTGGACG	0.171	0.4	-0.568	-0.0938	-0.506	0.95	1.25	1.64	0.681	1.27	0.353	1.07	0.151	-0.231	-0.162	0.082	-0.77	1.06	-0.0924	0.798
